PKM2 act: PKM2 (human) enzyme activation. P14618. purified PKM2, Kinase-Glo ATP luminescence, activation; response scale: 0% is enzyme alone, no compound. Potency, µM (titrated, usually from 57.5 µM), for the others: top-dose activation, most hits filed as activators. hit rate 0.34% among 260,000. AID 1631; also: potency is read from the fitted curve at half-maximal effect; % is scaled to controls: 0 for no effect and ±100 for the full control effect; nearly all actives have a fitted effect of over 55% in size
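Purified hPK-M2 (>95% pure) converted ADP (0.1 mM final) to ATP with 0.5 mM PEP in 50 mM imidazole pH7.2, KCl, MgCl2, Tween 20, BSA; 1 h at room temperature. ATP detected by Kinase-Glo luminescence.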
Mito fusion act: mitochondrial division inhibition or fusion activation | S. cerevisiae fusion-defective mutant growth rescue, CellTiterGlo 48 h | Potency, µM (series often up to 46.1 µM), without a hit: at the highest dose growth rescue (activation), actives largely listed as activators | hit rate 0.23% among 320,000 | AID 485298; also: potency is read from the fitted curve at half-maximal effect; % of control where 0% means no effect; nearly all actives have a fitted effect of over 45% in size
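Luminescent cell viability in 1536-well qHTS format served as the measure of rescued growth in ts fusion-mutant S. cerevisiae cultured on non-fermentable YPEG for 48 hours at 37C.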
KAT2A inh: blocks human GCN5L2 histone acetyltransferase; AID 504327; hit rate 0.21% among 390,000; Q92830; Potency, µM (doses to about 58.9 µM), for inactives: at the highest dose activity change, negative = inhibition, usual class: inhibitors; GCN5L2 HAT assay, ThioGlo1 CoA-SH fluorescence; also: potency is read from the fitted curve at half-maximal effect; % is scaled to controls: 0 for no effect and ±100 for the full control effect
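GCN5L2 (20nM final) in 50mM HEPES, 0.1mM EDTA pH 7.5, 0.01% Tween-20 was preincubated 15 min at room temperature with compound, then given ThioGlo1 (50uM), H3(1-25) peptide (75uM) and acetyl-CoA (70uM); CoA-thiol fluorescence (Ex340/Em540) was read at 0 and 20 min.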
GLS inh: blocks human kidney-isoform glutaminase activity; GLS enzymatic activity, qHTS titration; Potency, µM (doses to about 45.5 µM), inactives show top-dose activity change, negative = inhibition, most hits filed as inhibitors; hit rate 0.21% among 410,000; AID 624170; also: potency is read from the fitted curve at half-maximal effect; % is scaled to controls: 0 for no effect and ±100 for the full control effect
Target sequence (O94925 whole entry, looked up, canonical isoform): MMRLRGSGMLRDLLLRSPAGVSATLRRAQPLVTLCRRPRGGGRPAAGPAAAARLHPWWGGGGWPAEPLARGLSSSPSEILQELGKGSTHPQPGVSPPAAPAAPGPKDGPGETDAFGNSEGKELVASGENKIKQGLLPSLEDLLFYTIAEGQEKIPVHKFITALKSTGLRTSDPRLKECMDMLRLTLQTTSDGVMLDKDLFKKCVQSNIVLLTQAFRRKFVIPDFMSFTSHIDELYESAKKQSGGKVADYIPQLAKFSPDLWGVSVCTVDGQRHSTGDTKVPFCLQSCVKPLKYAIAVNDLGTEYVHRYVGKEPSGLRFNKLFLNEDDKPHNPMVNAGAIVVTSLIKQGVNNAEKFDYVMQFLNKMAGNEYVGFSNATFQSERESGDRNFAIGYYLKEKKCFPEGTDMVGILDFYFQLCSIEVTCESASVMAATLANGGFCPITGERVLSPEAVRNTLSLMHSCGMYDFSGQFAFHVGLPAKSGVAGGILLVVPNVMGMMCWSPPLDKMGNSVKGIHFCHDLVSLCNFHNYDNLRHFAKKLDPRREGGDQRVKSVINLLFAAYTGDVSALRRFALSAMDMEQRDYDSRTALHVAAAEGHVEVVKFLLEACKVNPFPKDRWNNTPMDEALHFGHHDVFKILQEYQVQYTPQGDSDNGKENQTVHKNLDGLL
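hKGA in 45 mM KH2PO4 pH 8.2, 0.02% Tween-20 with pin-transferred compounds; 1 mM L-glutamine (stock) plus glutamate oxidase/HRP/Amplex Red coupling added. Fluorescence read initially and after 30 min at RT.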
PLK1 PBD block: inhibitors of human PLK1 polo-box domain binding; P53350; Plk1 PBD binding of FITC phosphopeptide, fluorescence polarization; Potency, µM, for inactives: max response, negative = inhibition, actives largely listed as inhibitors; hit rate 2.8% among 360,000; also: potency is read from the fitted curve at half-maximal effect; series mostly up to about 57 µM; % is scaled to controls: 0 for no effect and ±100 for the full control effect; nearly all actives have a fitted effect of over 65% in size
VDR inhibitor: blocks the human vitamin D receptor; Potency, µM, for inactives: max response, negative = inhibition, usual class: inhibitors; hit rate 0.93% among 400,000; P11473; VDR-SRC2-3 peptide fluorescence polarization, 2 h; also: potency is read from the fitted curve at half-maximal effect; % is scaled to controls: 0 for no effect and ±100 for the full control effect
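Reagent solutions, kept cold and dark, are dispensed first; compounds are then pinned in at 23 nl, plates briefly spun, and incubated 2 h at ambient temperature. Inhibition of VDR–SRC2-3 peptide binding is read by fluorescence polarization.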
HeLa tox: HeLa cytotoxicity, CellTiter-Glo readout; shares compounds with PKM2 act; HeLa viability, CellTiter-Glo ATP luminescence, 24 h; activity change, negative = cytotoxicity, % at 57.5 µM; 230 tested, under 10 active; also: % of control where 0% means no effect
Active calls of the source: *; ? = inconclusive; . = no result shown; [ ] = another dose, or the depositor's remark. Compounds with a hit are over-represented: about 3.4% of the library has one in this group of screens. Calls follow the shape of the dose curve; as a rule, active = well fitted curve in the direction sought with a large enough effect; inconclusive = small, poorly fitted or top-dose-only effect, or another doubt; inactive = no such curve, though single readings can be large; an effect the other way counts as inactive or inconclusive.

SMILES | PKM2 act | Mito fusion act | KAT2A inh | GLS inh | PLK1 PBD block | VDR inhibitor | HeLa tox
Cc1ccccc1NS(=O)(=O)c1ccc2c(c1)n(C)c(=O)n2C | 2.5µM* | 4% | -1% | 0% | -7% | -11% | 3
O=S(=O)(c1ccccc1)N1CCN(S(=O)(=O)c2ccc3c(c2)OCCO3)CC1 | . | . | . | . | . | . | 0
Cc1ccc(NC(=O)CSCC(=O)Nc2cc(Cl)ccc2N2CCOCC2)cc1 | . | 6% | 0% | 5% | -2% | -14% | .
Cn1c2cc(S(C)=O)sc2c2cnn(Cc3ccccc3F)c(=O)c21 (stereo not given) | . | . | . | . | . | . | 10
CC(=O)NC12CC3CC(C1)CC(C(=O)N(C)CC(=O)Nc1ccccc1Cl)(C3)C2 | . | -1% | -17% | 5% | -10% | -20% | .
O=C(NCc1nnc2c(C(F)(F)F)cc(Cl)cn12)c1cccs1 | 2.8µM* | -25% | -2% | 1% | -12% | -4% | 0
COc1ccc(NCC(=O)N/N=C2\CCc3ccccc32)cc1 | 9% | -2% | -1% | 20% | -3% | -14% | .
CCCCCn1c(CNC(=O)c2ccc(F)cc2)nc2ccccc21 | . | . | -7% | -3% | . | -6% | .
O=C(CCSc1ccccn1)c1ccccc1 | 5% | 2% | 2% | -3% | ? | ? | .
CCNc1nc(NC#N)nc(SCC(=O)OCC)n1 | -6% | 0% | -5% | -2% | 0% | 1% | .
O=S(=O)(c1cccc(C(F)(F)F)c1)N1CCN(S(=O)(=O)c2ccc3c(c2)OCCO3)CC1 | . | . | 3% | 4% | . | 13% | 2
Cc1cc(C(=O)N2CCC2(C)C(=O)NS(=O)(=O)c2ccccc2Cl)nn1C (stereo not given) | . | . | . | 8% | -11% | . | .
Cc1cc2c(s1)c1cnn(Cc3ccc(F)c(F)c3F)c(=O)c1n2C | . | . | . | . | . | . | -18
CC[C@@H]1OC(=O)C[C@H](O)[C@@H](C)[C@@H](O[C@H]2O[C@@H](C)[C@H](O[C@@H]3C[C@](C)(O)[C@H](O)[C@@H](C)O3)[C@@H](N(C)C)[C@@H]2O)[C@@H](C=O)C[C@@H](C)C(=O)/C=C/C(C)=C[C@@H]1CO[C@H]1O[C@@H](C)[C@H](O)[C@H](OC)[C@@H]1OC | . | . | . | 21% | . | . | .
CNC(=O)CO/N=C/c1ccc(N(C)C)cc1 | 0% | 4% | -8% | 17% | 6% | 6% | .
Cc1noc(C)c1-c1cc(N(C)Cc2ccco2)ncn1 | . | . | ? | . | . | 32µM* | .
Cc1cc2c(s1)c1cnn(Cc3c(F)c(F)cc(F)c3F)c(=O)c1n2C | . | . | . | . | . | . | 3
CC(C)c1cc(CN2C(C)COCC2C)cc(C(C)C)c1O (stereo not given) | . | . | . | 39% | -12% | 2% | .
Cc1cc2c(s1)c1cnn(Cc3cccc(F)c3)c(=O)c1n2C | . | . | . | . | . | . | -3
Cc1nn(-c2ccc(Cl)cn2)c2c1C(=O)CC(C)(C)C2Br (stereo not given) | . | . | . | -5% | -2% | ? | .
COc1cccc(Cn2c(=O)c(-c3cccc(C#N)c3)nc3cnc(OC)nc32)c1 | . | . | -14% | . | . | -6% | .
N#Cc1cccc(NC(=O)N2CCC3(CC2)CCN(C(=O)c2cnccn2)CC3)c1 | . | . | 1% | . | . | 13% | .
Cc1nc2cc(NCc3ccccc3O)ccc2n1Cc1ccccc1 | 5µM* | 5% | -21% | -29% | 3.4µM* | ? | -12
O=C(NCCN1CCCC1)C1CCC(=O)N(CCCN2CCOCC2)C1 (stereo not given) | 3% | 2% | 1% | -1% | -4% | 1% | .
Cc1ccc(/C=C/C(=O)NCCc2c[nH]c3ccccc23)o1 | -2% | -6% | -9% | 7% | -18% | -3% | .
O=C(NCc1ccco1)c1cccc(NC(=O)c2ccccc2)c1 | 9% | -3% | -1% | . | -11% | 1% | .
Cc1ccc(S(=O)(=O)/N=C(\Sc2ccccc2)c2ccccc2)cc1 | -5% | 4% | -1% | 31% | ? | ? | .
